# From PubChem BioAssay
# GLS inh = blocks human kidney-isoform glutaminase activity. O94925. GLS enzymatic activity, qHTS titration. Potency, µM (series often up to 45.5 µM), without a hit: top-dose activity change, negative = inhibition, hits mostly inhibitors. 410,000 tested, 0.21% active. AID 624170; also: potency is read from the fitted curve at half-maximal effect; % is scaled to controls: 0 for no effect and ±100 for the full control effect
#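 Enzyme dispensed in phosphate buffer (45 mM, pH 8.2, 0.02% Tween-20), compounds pinned in, then 1 mM L-glutamine solution and the glutamate oxidase–HRP–Amplex Red mix added; fluorescence read immediately and again after 30 min at room temperature.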
# N370S GC = inhibitors or activators of N370S glucocerebrosidase for Gaucher disease; N370S GC spleen homogenate, 4MU-glucoside fluorescence; P04062; 330,000 tested, 0.092% active; Potency, µM (doses to about 59.4 µM), for the others: at the top dose activity change, negative = inhibition, most hits filed as inhibitors;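 also: potency is read from the fitted curve at half-maximal effect; 0% = full enzyme activity and -100% = no enzyme basal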
# TCR act = activators of T cell receptors | primary human leukocytes, anti-CD3, IL-2 HTRF, 48 h | Potency, µM (doses to about 9.22 µM), for the others: at the highest dose activation of IL-2 secretion, hits mostly activators | 330,000 tested, under 10 active | AID 504894; also: % of control where 0% means no effect
#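 Primary human leukocytes receive a-CD3 beads and test compound and are incubated 48 hr. Secreted IL-2 is then assayed by HTRF, measuring 665nm acceptor emission after 320nm excitation of the europium donor.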
# p53 reactivator = mutant p53 re-activation in reporter cells; H1299 p53-A138V BP100-luciferase reporter, luminescence, 24 h; Potency, µM (titrated, usually from 92.2 µM), for the others: at the highest dose activity change, positive = activation, actives largely listed as activators; 320,000 tested, 0.063% active; AID 504706; also: potency is read from the fitted curve at half-maximal effect; % of control where 0% means no effect; nearly all actives have a fitted effect of over 45% in size
#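 H1299 (p53-null), stable ts p53-A138V + BP100-Luc; 1000 cells/well, Opti-MEM/10% FBS; cpd 4 pt, 1:5; 24 h, 37 deg C, 5% CO2; detection reagent 10 min RT; luminescence.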
# TSHR antag = human thyrotropin receptor antagonism. TSHR-expressing cells, TSH-stimulated cAMP HTRF, 2 h; active compounds read low. activity change, negative = inhibition, % at 11.5 µM. 330,000 tested, 0.2% active. P16473;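 active = activity change below a set negative limit, meaning inhibition stronger than a set level, cut at about -70% in these data; inconclusive = activity change between two set negative limits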; also: % is scaled to controls: 0 for no effect and ±100 for the full control effect
# Target sequence (P16473 whole entry, looked up): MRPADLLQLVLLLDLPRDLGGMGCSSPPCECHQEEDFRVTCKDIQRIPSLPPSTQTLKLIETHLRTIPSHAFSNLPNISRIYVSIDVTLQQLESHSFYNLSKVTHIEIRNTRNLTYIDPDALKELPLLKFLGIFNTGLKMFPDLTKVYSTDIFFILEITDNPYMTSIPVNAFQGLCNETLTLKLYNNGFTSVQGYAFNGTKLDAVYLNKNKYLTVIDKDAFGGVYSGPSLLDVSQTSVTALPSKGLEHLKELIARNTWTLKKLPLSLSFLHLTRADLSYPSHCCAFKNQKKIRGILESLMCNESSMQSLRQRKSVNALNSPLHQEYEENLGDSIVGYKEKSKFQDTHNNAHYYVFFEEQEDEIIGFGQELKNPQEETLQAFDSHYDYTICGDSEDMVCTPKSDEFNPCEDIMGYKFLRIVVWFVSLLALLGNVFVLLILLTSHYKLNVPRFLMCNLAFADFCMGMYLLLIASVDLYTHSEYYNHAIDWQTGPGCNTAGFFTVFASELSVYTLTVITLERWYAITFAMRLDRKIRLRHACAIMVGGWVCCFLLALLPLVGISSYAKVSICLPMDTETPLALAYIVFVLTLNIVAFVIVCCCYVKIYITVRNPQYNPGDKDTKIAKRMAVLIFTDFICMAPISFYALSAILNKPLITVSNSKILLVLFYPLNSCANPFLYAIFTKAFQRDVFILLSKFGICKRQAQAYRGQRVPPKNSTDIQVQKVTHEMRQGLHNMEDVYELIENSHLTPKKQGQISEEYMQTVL
#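 Read-out is FRET at 665 nm (cryptate excitation 337 nm) from a cryptate-tagged anti-cAMP antibody, competed by cell cAMP against cAMP-d2. Compounds are tested on freshly harvested TSHR cells challenged with 4nM TSH (EC80) for 2 hours at 37 deg C.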
# BRCA1 expr act = increases BRCA1 expression | Potency, µM (doses to about 46.1 µM), for the others: at the top dose activation, usual class: activators | 380,000 tested, 1.1% active | MCF7-BRCA1-FFLuc reporter, luminescence, 48 h; response scale: scaled: vehicle 0%, 10 µM genistein 100%; also: potency is read from the fitted curve at half-maximal effect; nearly all actives have a fitted effect of over 80% in size
#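 Using MCF7 cells harboring a BRCA1 firefly luciferase reporter, plated 2 h before compound pinning, the screen measured luminescence after 48 h incubation. Responses were normalized to DMSO and 10 microM genistein, then fitted for concentration-effect.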
# An asterisk follows results filed as active; ? = inconclusive; . = no result given; [ ] = dose if it differs, or a comment. In the library only some 1.4% were active in any assay of this set; here they are far more common. Unless noted, calls follow the shape of the dose curve; as a rule, active = well fitted curve in the direction sought with a large enough effect; inconclusive = small, poorly fitted or top-dose-only effect, or another doubt; inactive = no such curve, though single readings can be large; an effect the other way counts as inactive or inconclusive.
SMILES,GLS inh,N370S GC,TCR act,p53 reactivator,TSHR antag,BRCA1 expr act
COc1cc2nc(N3CCCN(C)CC3)nc(Nc3ccncc3)c2cc1OC,.,.,.,.,.,-48%
CCSc1nc2c(cnn2-c2ccccc2)c(=O)n1N,14%,6%,4%,5%,-12,5µM*
COc1ccc(Oc2cnc3ccccc3n2)cc1,0%,7%,-5%,8%,17,11µM*
CN(C)/C=C1\N=C(c2ccc3c(c2)OCO3)OC1=O,1%,-7%,3%[46.1 µM],?,5,7.9µM*
C=C1CCN(C(Cc2ccccc2)C(=O)NC2CCN(Cc3ccccc3)CC2)S(=O)(=O)c2ccccc21 (stereo not drawn),.,-1%,.,.,.,.
O=C(NNC(=O)c1ccccc1Cl)c1ccc2c(c1)OCCO2,7%,.,3%,?,.,7.1µM*
CCOc1ccc(/C=C/C(=O)c2cc(Br)ccc(=O)c2O)cc1,4%,?,-1%[46.1 µM],-3%,?,-90%
O=C(CCOc1ccccc1)N1CCN(c2ccc(O)cc2)CC1,11µM*,12%,5%,4%,-8,27%
Cc1ccc(/C=N/NC(=O)c2cccs2)cc1[N+](=O)[O-],6%,2%,2%,25%,-2,13µM*
Cc1cc(Cl)ccc1OCC(=O)NNC(=O)C1CCN(c2ncnc3sc(C)c(C)c23)CC1,15%,.,-3%,-2%,-72*,-45%
Clc1ccccc1/C=C/c1nc(-c2cccnc2)no1,1%,3%,-28%,24%,-4,?
O=Cc1ccc(/C=C2\C=Cc3ccccc32)cc1,.,.,.,.,.,-75%
Cn1c(SCc2ccc(C#N)cc2Cl)nc2ccccc21,2%,7%,0%,?,-15,4.5µM*
Cc1ccc2nc(-c3ccc(C)o3)c(Nc3ccc(Cl)cc3)n2c1,.,.,.,.,.,0%
Cc1cnc(C(=O)OCc2nc3ccsc3c(=O)[nH]2)cn1,14µM*,.,-3%,1%,4,12%
CCCCOc1ccc(CC(=O)N(C)OC)cc1,.,.,.,.,.,33%
O=C(OCC(=O)N1CCCC1)c1c[nH]c2ccccc12,-2%,.,12%,12%,5,38%
O=C(Nc1ccc(N2CCOCC2)cc1)c1cccc(-n2cnnc2)c1,0%,-8%,7%,-7%,-9,17%
COc1ccc(C(=O)COC(=O)c2cc(=O)[nH]c3ccccc23)c(OC)c1,4%,-12%,5%,?,-5,13µM*
COc1ccc2c(c1OC)C(=O)N1c3ccccc3SC21 (stereo not drawn),13%,6%,9%,?,7,5µM*
O=[N+]([O-])c1cnc(Sc2ccncn2)s1,26%,2%,6%,-15%,-89*,-97%
Cc1cccc(-c2nnc(-c3cccc(NC(=O)Cc4cccs4)c3)o2)c1,2%,19%,-1%,3%,-7,13µM*
C#CCOc1ccc(C2C(C(=O)OC)=C(C)NC3=C2C(=O)c2ccccc23)cc1OCC (stereo not drawn),7%,.,.,.,.,.
COc1ccc(C(=O)Nc2ccc(NC(=O)c3cccs3)cc2)cc1OC,-8%,.,.,.,.,.
O=[N+]([O-])c1ccc(N/N=C/c2ccccc2)c(F)c1,1%,-4%,-4%[46.1 µM],30%,-24,8.9µM*
SMILES,GLS inh,N370S GC,TCR act,p53 reactivator,TSHR antag,BRCA1 expr act
CC(C)C[C@H](NC(=O)[C@H](Cc1c[nH]c2ccccc12)NC(=O)[C@H](CCCCN)NC(=O)CNC(=O)[C@H](CC(C)C)NC(=O)[C@H](CO)NC(=O)[C@@H](N)Cc1cnc[nH]1)C(=O)NCC(=O)N[C@@H](Cc1cnc[nH]1)C(=O)N1CCC[C@H]1C(=O)N[C@@H](CC(=O)O)C(=O)N[C@@H](CCCCN)C(=O)N[C@@H](Cc1ccccc1)C(=O)O,.,14%,.,.,.,.
COc1ccc(-c2cn3cccnc3n2)cc1Br,1%,?,-3%[46.1 µM],?,-2,11µM*
Clc1ccccc1N/N=C/c1ccc2c(c1)OCO2,25µM*,12%,-4%,?,-7,62%
O=C(c1nc2ccccn2c1CN1CCN(c2ccccc2O)CC1)N1CCCC1,3.5µM*,-18%,-19%,-4%,8,-13%
O=C(CC(=O)c1ccccc1)Nc1cccnc1Cl,-1%,1%,9%[46.1 µM],?,17,7.1µM*
S=C(Nc1ccccc1)Nc1nc2ccccc2n1CCOc1ccc(Br)cc1,-8%,2%,0%[46.1 µM],22µM*,33,-13%
COc1ccc(-c2nc3ccccn3c2NCc2ccc3c(c2)OCO3)cc1,16%,-26%,2%[46.1 µM],22%,38,7.9µM*
COc1ccc(/C=c2\[nH]c(=O)/c(=C/c3ccc(OC)c(OC)c3)[nH]c2=O)cc1OC,.,.,.,.,.,0%
O=c1[nH]c(=O)n([C@H]2C[C@@H](O)[C@@H](CO)O2)cc1C=CBr,.,.,.,.,-6,.
COc1c([N+](=O)[O-])ccc(N)c1N,.,.,.,.,.,-8%
CNC(=O)CSc1nc2nn(-c3ccccc3)c(=O)c-2c2n1CCCCC2,-1%,15%,5%,1%,-5,-41%
CCOc1ccc(/C=N/NC(=O)Nc2ccccc2)cc1,-16%,9%,-2%,6%,10,?
COc1c(C)cccc1C(=O)Nc1ccc(N2CCN(S(C)(=O)=O)CC2)cc1,32%,-11%,3%,?,4,3.5µM*
COCCNC(=O)CN1N=C(c2ccc(OC)cc2)CCC1=O,1%,-8%,0%,1%,3,-11%
CCCCN1C(=O)C(=O)N(CC(=O)N2CCN(c3ccccc3)CC2)C1=O,14%,2%,7%,0%,-2,7%
COc1ccc(C2C3=C(CC(C)(C)CC3=O)Nc3c2c(=O)n(C)c(=O)n3C)cc1OC (stereo not drawn),13µM*,1%,-2%,0%,-3,-16%
Cc1ccc(O)c(C(=O)/C=C/c2ccc3c(c2)OCCCO3)c1,-1%,16%,11%[46.1 µM],?,-16,7.1µM*
COc1ccc(OC)c(C2=Nn3c(nnc3-c3ccccc3C)SC2)c1,.,12%,.,.,.,.
O=C1c2ccccc2C(=O)N1CCCCSc1nnnn1-c1ccccc1,2%,18%[2.35 µM],6%,1%,-72*,-5%
Cc1cc(C)c2c(CN(C)Cc3ccccc3)cc(=O)oc2c1,2%,.,.,.,.,13µM*
COc1ccc(NC(=O)c2cccs2)c([N+](=O)[O-])c1,18%,-3%,0%,7%,11,5.6µM*
COc1ccccc1/C=C/c1nc2ccccc2s1,.,.,.,.,.,24%
CCOc1ccc(N(CC(=O)Nc2ccc(C)c(C)c2)S(C)(=O)=O)cc1,-14%,7%,.,0%,4,2µM*
Cc1cc(NS(=O)(=O)c2ccc(NC(=O)COc3c(C)cc(Br)cc3C)cc2)no1,7.9µM*,4%,1%,-4%,2,1%
O=C1NC2CCCCN2C12CCN(CCCN1c3ccccc3CCc3ccc(Cl)cc31)CC2 (stereo not drawn),14%,.,.,.,.,.
CC(I)CCC(C)[n+]1cccc(I)c1 (stereo not drawn),.,.,.,.,.,1%
CS(=O)(=O)N(Cc1ccccc1)c1ccc(C(=O)Nc2ccc(Cl)cc2)cc1,5%,.,.,.,.,.
CCOc1ccc(N(CC(=O)Nc2cc(OC)cc(OC)c2)S(=O)(=O)c2c(C)[nH]c(=O)[nH]c2=O)cc1,-1%,?,-1%,-11%,2,9%
